Screen size: about 290,000 compounds; about 3,200 (1.1%) were called active. No stated cut-off is given here; in the data, active means inhibition above about 60%; inactive means the rest. For the sample, actives were picked, then their nearest neighbours and some compounds at random.

As a reminder, the inhibition is the drop in the measured response relative to a control, in per cent.

For this assay, the target named is Phosphoethanolamine/phosphocholine phosphatase (Homo sapiens) (UniProt Q8TCT1). Briefly: PubChem AID 1565. Conditions: recombinant PHOSPHO1, absorbance phosphatase assay; at 13.3 µM; stronger effect = higher value.
Phosphoethanolamine/phosphocholine phosphatase (Homo sapiens), sequence (Q8TCT1 whole entry, looked up): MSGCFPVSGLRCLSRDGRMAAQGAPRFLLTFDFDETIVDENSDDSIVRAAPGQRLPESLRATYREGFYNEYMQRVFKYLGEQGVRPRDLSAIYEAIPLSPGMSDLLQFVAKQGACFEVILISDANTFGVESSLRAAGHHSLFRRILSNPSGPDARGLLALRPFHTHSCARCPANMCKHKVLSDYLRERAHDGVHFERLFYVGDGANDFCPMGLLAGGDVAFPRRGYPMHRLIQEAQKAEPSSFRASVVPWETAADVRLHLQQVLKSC
For `CC(=O)N1CCC(C(=O)OCc2ccc(Cl)cc2)(c2ccccc2)CC1`, the inhibition was 40% (inactive).

Turning to `CCCCC(=O)Nc1ccccc1N1CCN(c2ccc(F)cc2)CC1`, the inhibition was -152% (inactive).

Regarding `CC1CCN(CC(=O)c2c[nH]c3ccccc23)CC1`, the inhibition is 47.6% (inactive).

In the case of `CCCc1ccc(OCC(=O)NNC(=S)NC(=O)c2ccco2)cc1`, the inhibition is 96.9% (active).

With `O=C(CSc1nnc(-c2ccco2)n1CC1CCCO1)c1ccccc1` (stereo not given), the inhibition was 69.4% (active).

Take `COc1ccc(C(=O)OCC(=O)NCCCc2ccccc2)cc1OC`: the inhibition was 17.9% (inactive).

For `CC1CCN(C(=S)NC(=O)c2ccccc2Br)CC1`, the inhibition was 17.4% (inactive).

For the compound `O=C(NNC(=S)NC(=O)c1cn(-c2ccccc2)nc1-c1ccccc1)c1ccncc1`, the inhibition was 80.9% (active).

With `Cc1cccc(NC(=O)c2cccc(C(F)(F)F)c2)c1`, the inhibition is 66.2% (active).

In the case of `CC1CCN(C(=O)/C(=C\c2ccccc2F)NC(=O)c2ccccc2)CC1`, the inhibition is 18.7% (inactive).

Consider `Nc1ccc(-c2nnc(-c3ccccc3)o2)cc1`, for which the inhibition is 4.2% (inactive).

Regarding `CC(=O)NCC(=O)N1CCC(n2nccc2NC(=O)CCCc2ccccc2)CC1`, the inhibition is 65.8% (active).

`COc1ccc(N(Cc2cc3cc(OC)ccc3[nH]c2=O)S(C)(=O)=O)cc1`: the inhibition is -2.4% (inactive).

As for `CCOC(=O)N1CCN(C(c2cccnc2)c2ccc3cccnc3c2O)CC1` (stereo not given), the inhibition is 96.9% (active).

With `CCCCCC(O)(CCN1CCCCC1)c1ccccc1` (stereo not given), the inhibition was 43.7% (inactive).

Take `CCOc1ccc(OCc2ccc(C(=O)N(C)c3ccccc3)o2)cc1`: the inhibition was 18.7% (inactive).

As to `Cc1cc(NC(=O)Nc2c[nH]c(=O)[nH]c2=O)ccc1Br`, the inhibition was 32.6% (inactive).

As to `CCn1c(COc2ccc(OC)cc2)nnc1SCC(=O)Nc1cc(OC)ccc1OC`, the inhibition was -14.1% (inactive).

As for `O=C(C1CC1)N1N=C(c2ccc(Br)cc2)CC1(O)C(F)(F)F` (stereo not given), the inhibition was 15.6% (inactive).

As to `O=C(Nc1ccc(C(=O)O)cc1)/C(=C\c1ccccc1)NC(=O)c1ccc(Br)cc1`, the inhibition is 25% (inactive).

On to `COc1ccc(C(=O)NC2CC2)cc1OC1CCN(Cc2ccc(SC)cc2)CC1`, for which the inhibition was 27.3% (inactive).

Consider `CCC(C)(C)NC(=O)CN(C(=O)CCC(=O)Nc1nccs1)c1ccc2c(c1)OCO2`, for which the inhibition was 28% (inactive).

`CCn1c(COc2ccccc2)nnc1SCC(=O)NCc1ccco1`: the inhibition is 19.2% (inactive).

For the compound `C=CCn1c(-c2ccc3[nH]c(C)c(C)c3c2)n[nH]c1=S`, the inhibition is 98.8% (active).

As for `Cc1n[nH]c(=S)n1/N=C/c1ccc(Br)o1`, the inhibition is 99.1% (active).

`Cc1cc(NC(=O)CCC(=O)N(Cc2ccccc2)C(C(=O)NC2CCCC2)c2ccc(C)o2)no1` (stereo not given): the inhibition was 46.2% (inactive).

As for `O=C(N/N=C/c1cccc(OCc2ccccc2)c1)c1ccc(Br)o1`, the inhibition was 41.4% (inactive).

Take `COc1ccc(S(=O)(=O)N2CCOC2CNC(=O)C(=O)NCc2ccncc2)cc1C` (stereo not given): the inhibition was 19.8% (inactive).

With `COc1ccc2cc(C(=O)C3CCCN(C(=O)c4sc(C)nc4C)C3)ccc2c1` (stereo not given), the inhibition was 22.6% (inactive).

For the compound `Cc1ccc(-n2c(N)c(C(=O)N3CCOCC3)sc2=S)c(C)c1`, the inhibition is 87.8% (active).

For `O=C(C1CCCN(S(=O)(=O)c2ccc([N+](=O)[O-])cc2)C1)N1CCCCC1` (stereo not given), the inhibition is 52.6% (inactive).

For `COC(=O)c1ccc(CN2CCCC(C(=O)Nc3cccc(-n4cnnn4)c3)C2)cc1` (stereo not given), the inhibition is 22.6% (inactive).

For the compound `Cc1ccc(NC(=O)C2CCN(S(=O)(=O)c3ccc4c(c3)NC(=O)CO4)CC2)cc1C`, the inhibition was 26.1% (inactive).

Consider `Oc1c(C(c2ccccn2)N2CCOCC2)ccc2cccnc12` (stereo not given), for which the inhibition is 92.7% (active).

Regarding `Cc1ccc(N2C(=O)CC(Sc3ncn[nH]3)C2=O)cc1` (stereo not given), the inhibition was 105% (active).

For `O=C(CSc1nnc(-c2c[nH]c3ccccc23)n1-c1ccc(F)cc1)NCc1ccco1`, the inhibition was 9.8% (inactive).

In the case of `Oc1ccccc1-c1cc(-c2ccc(Cl)cc2)n[nH]1`, the inhibition was 19.7% (inactive).

Consider `COC(=O)[C@@H](Cc1ccccc1)NC(=O)NCCc1ccccc1`, for which the inhibition is 34% (inactive).

`Clc1c(OCCCn2ccnc2)ccc2ccccc12`: the inhibition is 13.9% (inactive).

Consider `CCN(CC(=O)NCc1cccs1)C(=O)c1cccc(S(=O)(=O)Nc2ccccc2OC)c1`, for which the inhibition is 60.6% (active).

For `CCOc1cc(N2CCOCC2)c(OCC)cc1NC(=O)COc1cccc2cccnc12`, the inhibition was 23.3% (inactive).

For the compound `O=C(CSc1nc2ccc(Nc3nc(N4CCOCC4)nc(N4CCOCC4)n3)cc2s1)NCc1ccco1`, the inhibition was 16.2% (inactive).

In the case of `CN(C(=O)CC1C(=O)NCCN1Cc1ccc2ccccc2c1)C1CCOCC1` (stereo not given), the inhibition was 9% (inactive).

On to `CC(=O)OCc1cc2cc(C)ccc2[nH]c1=O`, for which the inhibition is -4.1% (inactive).

Consider `CN1C/C(=C/c2cccs2)C(=O)/C(=C\c2cccs2)C1`, for which the inhibition is 16.1% (inactive).

Consider `Cc1[nH]c(C)c(S(=O)(=O)N2CCN(c3cccc(C(F)(F)F)c3)CC2)c1C(=O)N1CCCCC1`, for which the inhibition was 42.6% (inactive).

Take `c1nnc2c3c4c(sc3ncn12)CCC4`: the inhibition was 0.9% (inactive).

`Cn1c(CNC(=O)c2ccccc2F)nnc1SCc1ccc(F)cc1`: the inhibition is 15.9% (inactive).

As for `COc1ccc(C2NC(=O)N(C)C(C)=C2[N+](=O)[O-])cc1` (stereo not given), the inhibition was 14.1% (inactive).

On to `Cc1nc2ccc(C(=O)N3CCN(c4ccccc4)CC3)cc2s1`, for which the inhibition is -38.4% (inactive).

`COc1ccc2[nH]c(C(=O)N/N=C/c3cc(OC)c(OC)c(OC)c3)cc2c1`: the inhibition was 9.8% (inactive).

`Clc1cc(NC2CCCCC2)ncn1`: the inhibition was -10.9% (inactive).

Regarding `O=S(=O)(/C=C/c1ccccc1)N1CCNCC1`, the inhibition was 37% (inactive).

For `C=CCn1c(SCc2ccc(Cl)c(Cl)c2)nnc1C(CO)NC(=O)c1ccc(OC)cc1` (stereo not given), the inhibition was -16.9% (inactive).

As to `COc1ccccc1N1CC(C(=O)Nc2nnc(SCC(=O)NC(C)C)s2)CC1=O` (stereo not given), the inhibition is -84.3% (inactive).

For the compound `Cc1cc(=O)[nH]c(S)c1C#N`, the inhibition was 71.4% (active).

With `Cc1ccc(OCC(=O)NC(C)c2ccccc2)cc1C` (stereo not given), the inhibition was -16.6% (inactive).

Regarding `COc1ccc(CN(C)C(=O)c2cc(-c3ccc(C)cc3C)nc3ccccc23)c(OC)c1OC`, the inhibition was 31.9% (inactive).

Turning to `O=C(Nc1ccc(C(=O)NCc2ccccc2Cl)cc1)C1=CSCCO1`, the inhibition was 37.5% (inactive).

As for `COc1ccc(-n2c(C)cc(C(=O)CSc3nnc(-c4cccs4)o3)c2C)cc1`, the inhibition was 85.5% (active).

Regarding `CSc1ccc(/C=N\NC(=O)COc2ccc(Cl)cc2Br)cc1`, the inhibition was -15.7% (inactive).

Take `Cc1ccc(S(=O)(=O)C(C#N)c2nc3ccccc3nc2N2CCCC2)cc1C` (stereo not given): the inhibition was 95.8% (active).

Turning to `O=c1cc(Cl)c2ccccc2n1-c1ccccc1`, the inhibition was 19.9% (inactive).

On to `Cc1sc2ncn(CC(=O)NCCCC(=O)N3CCN(c4ccccc4F)CC3)c(=O)c2c1C`, for which the inhibition was 2.2% (inactive).

Take `CCOC(=O)c1c(C)n(C)c2ccc(OC)c(NC(=O)CN3CCC4(CC3)OCCO4)c12`: the inhibition is 96.8% (active).

Regarding `Cc1ccc(-c2cc(N)on2)cc1`, the inhibition is 1.1% (inactive).

`Cc1ccc(N(C(=O)CNC(=O)c2ccco2)C(C(=O)NC2CCCC2)c2ccncc2)cc1` (stereo not given): the inhibition is 43.5% (inactive).

As to `COc1ccc(CCNC(=O)COC(=O)c2ccc[nH]c2=O)cc1`, the inhibition is 0.3% (inactive).

As for `COc1ccccc1C1/C(=C(/O)c2ccc(OC(C)C)cc2)C(=O)C(=O)N1c1cc(C)on1` (stereo not given), the inhibition is -55.7% (inactive).

On to `CCOC(=O)c1cc(C(=O)Nc2ccc(S(=O)(=O)Nc3ccc(OC)cc3)cc2)nn1C`, for which the inhibition is 28.7% (inactive).

Turning to `O=C(NCc1cccnc1)C12CC3CC(CC(C3)C1)C2`, the inhibition was 32.6% (inactive).

Regarding `CSCCC(NC(=O)c1ccco1)C(=O)OCC(=O)Nc1ncc(Cl)c(C)c1Cl` (stereo not given), the inhibition was 63.8% (active).

In the case of `Brc1ccc(-c2nnc(-c3ccccc3)o2)o1`, the inhibition is -10.5% (inactive).

With `Cc1cccc(-n2nc3c(c2NC(=O)c2cc4ccccc4o2)CS(=O)(=O)C3)c1`, the inhibition is 12.5% (inactive).

In the case of `CCCc1ccc(OCCNC(=O)c2ccco2)cc1`, the inhibition is 41.8% (inactive).

On to `C/C(=C\c1ccccc1)C1NC(=O)c2c(sc3c2CCCC3)N1` (stereo not given), for which the inhibition was 12.2% (inactive).

`COc1cccc(CNC(=O)C2CCCN(c3ncnc4c3nc3n4CCCCC3)C2)c1` (stereo not given): the inhibition was -55.9% (inactive).

In the case of `COc1cc2c(cc1OC)C(/C=C/c1ccco1)=NCC2`, the inhibition is 5.3% (inactive).

On to `Cc1ccc2nc(-c3ccc(NC(=O)c4cccnc4)cc3)oc2c1`, for which the inhibition was 30.4% (inactive).

For the compound `C=CCn1c(CNC(=O)c2ccco2)nnc1SCC(=O)c1ccc(OC)cc1`, the inhibition is 32.2% (inactive).

On to `COc1cccc(NC(=O)CCNS(=O)(=O)c2ccc3c(c2)oc(=O)n3C)c1`, for which the inhibition was 59.6% (inactive).

In the case of `CCCCNC(=O)c1cn(CC)c2cc(N3CCN(C(=O)c4ccco4)CC3)c(F)cc2c1=O`, the inhibition was 12.7% (inactive).

For the compound `Cc1ccc(S(=O)Cc2ccc(C(=O)N3CCN(C4CCCCC4)CC3)o2)cc1` (stereo not given), the inhibition was 26.1% (inactive).

In the case of `Cc1ccc2[nH]c(=O)c(CC(=O)O)c(-c3ccccc3)c2c1`, the inhibition was 7.8% (inactive).

Consider `Clc1cccc(N=C2NN=C(c3ccc4c(c3)OCCO4)CS2)c1`, for which the inhibition was 78% (active).

As to `COc1cc(NC(=O)CN(C)S(=O)(=O)c2ccc3nc(C)sc3c2)cc(OC)c1`, the inhibition was -3% (inactive).

Regarding `CCn1c(Cc2ccccc2)nnc1SCc1nc2ccccc2c(=O)[nH]1`, the inhibition was 6.3% (inactive).

For the compound `CSc1ccc(CNC(=O)c2ccc(NC(=O)C3=CSCCO3)cc2)cc1`, the inhibition is 69% (active).

On to `Nc1nc(-c2ccccc2)cc(-c2ccccc2)n1`, for which the inhibition is 19.2% (inactive).

As for `COC(=O)c1cccc(N2C(=O)C3C4C=CC(CC4)C3C2=O)c1` (stereo not given), the inhibition was 37.1% (inactive).

For the compound `Cc1ccc(NC(=O)CSc2sc3c(O)cc(=O)[nH]c3c2C#N)cc1C`, the inhibition was 19.4% (inactive).

Turning to `Cc1ccnc(NC(=O)C(C)N2C(=O)c3ccccc3C2=O)c1` (stereo not given), the inhibition was 60% (active).

As for `Oc1ccccc1CN1CCN(C(c2ccccc2)c2ccccc2)CC1`, the inhibition was 34.3% (inactive).

Turning to `O=C(CSc1nnc(-c2cccs2)n1Cc1ccccc1)N1CCc2ccccc2C1`, the inhibition was 78.3% (active).

Turning to `CC(=O)c1ccc(N2Cc3ccccc3C2)cc1`, the inhibition was 29.1% (inactive).

The record behind these values is PubChem BioAssay AID1565 (Sanford-Burnham Center for Chemical Genomics, 2009).
